This is an account of results in PubChem BioAssay AID602346 (Broad Institute, 2012).

In all, about 340,000 compounds went through this assay and about 1,200 (0.35%) were called active. Cut-off read from the data, not from the text of the source: active = inhibition above about 50% (passing the limit was not always enough); inconclusive = no clear call, values can overlap the other calls; inactive = below about 31%. Shown is part of a subset that was picked to be rich in actives.

As a reminder, the inhibition is the drop in the measured response relative to a control, in per cent.

The experiment can be described thus: HIV Vif self-association inhibitors, primary screen, imaging, HEK293T, single point (AID 602346). Particulars: HEK293T cells, Vif self-association by quenched fluorescence, 24 h, at 7.49 µM, active compounds read high.
`COc1ccc(Br)c(Cn2c(C)c(C(=O)NCc3cccs3)sc2=O)c1`: the inhibition was 1.02% (inactive).
The value for `O=C1C=C(NS(=O)(=O)c2ccccc2)C(=O)c2ccccc21` was 5.11% (inactive); that for `CN(C)C(=O)c1cc(Br)ccc1Cl` was 102% (active).
In the case of `COc1ccc(CNC(=O)c2ccc(-c3cccnc3)c3ccoc23)cc1OC` it was -16.6% (inactive).
The value for `O=C(O)c1ccc(N/N=C/c2cn(-c3ccccc3)nc2-c2cccs2)cc1` was -6.33% (inactive); that for `COc1cc(OC)cc(C(=O)N[C@H](C(=O)NNC(=O)c2ccc(Br)cc2)C(C)C)c1` was 1.45% (inactive).
As to `COc1ccc(O)c(C(=O)c2cnc3c(c2)c(-c2ccc(F)cc2)c(C#N)c(=O)n3C)c1`, the inhibition is 1.06% (inactive).
In the case of `CC1CCN(CC(=O)Nc2nccs2)CC1` it was 50.9% (active); in that of `CN(C)CCNC(=O)c1ccc(-c2cn3c(-c4ccc(Oc5ccccc5)cc4)cnc3cn2)cc1`, 1.97% (inactive).
The value for `CCOC(=O)C1=CCC(c2ccc(F)cc2)N(S(=O)(=O)c2ccc(C)cc2)C1` (centres undefined) was 24.4% (inactive); that for `COc1cc(NC(=O)c2ccc(-c3csc(C)n3)cc2)c(OC)cc1Cl` was 64% (active).
In the case of `COc1ccc(CC(N)c2csc(NC(=O)Cc3ccccc3)n2)cc1` (centres undefined) it was -11.3% (inactive); in that of `CC(=O)Nc1cc(-c2ccc(N3CCN(C)CC3)cc2)cn2c(-c3ccc(F)cc3)cnc12`, -22.4% (inactive).
As for `Cc1ccc(C)c(N2CCN(S(=O)(=O)c3ccc4c(c3)oc(=O)n4C)CC2)c1`, the inhibition is -13.1% (inactive).
In the case of `O=C(/C=C\c1cn(-c2ccccc2)nc1-c1cccs1)N1CCOCC1` it was 87.7% (active); in that of `CNc1cncc(-c2ccc(NS(C)(=O)=O)cc2)n1`, 21.1% (inactive); in that of `Cc1ccc(NC(=O)Cn2nnc(C(=O)NCc3ccco3)c2N)c(C)c1`, -2.06% (inactive).
The value for `CCOC(=O)C1CCCN(C(=O)c2ccc(C)c(F)c2)CC1` (centres undefined) was -7.05% (inactive).
The value for `NCCCNC(=S)NCCCN(Cc1ccc(Cl)cc1)c1ccc(Br)cn1` was -10.7% (inactive); that for `O=C(Nc1ccc2oc(-c3ccccc3F)nc2c1)c1ccco1` was 4.71% (inactive); that for `CCc1cc(-c2nnn(CCC3COCCO3)c2CC)ccc1-c1cn(Cc2ccc3ccccc3c2)nn1` (centres undefined) was -19.8% (inactive).
As for `COc1ccc(-c2cc(NC(C)=O)c3ncc(-c4cc(OC)c(OC)c(OC)c4)n3c2)cn1`, the inhibition is -2.19% (inactive).
Consider `COc1cc(NC(=O)c2ccccc2)c(OC)cc1NC(=O)Cc1ccccc1`, for which the inhibition was -4.83% (inactive).
The value for `O=C(CSCc1ccc(Br)cc1)Nc1ccc(S(=O)(=O)N2CCCCCC2)cc1` was -7.79% (inactive); that for `COc1ccc(C2=NN(C(=O)c3cccnc3)C(c3ccccc3)C2)cc1` (centres undefined) was -3.05% (inactive).
The value for `COc1cccc(-n2c(SCC(=O)c3c[nH]c4ccccc34)nc3ccccc3c2=O)c1` was -2.01% (inactive); that for `COC(=O)Nc1nc2ccc(Sc3ccccc3)cc2[nH]1` was 57% (active); that for `COc1cc(Cn2c3ccc(NC(=O)CC(C)c4ccccc4)cc3c(=O)n2C)ccc1F` (centres undefined) was -4.26% (inactive).
The value for `CC(=O)N(CC(O)CO)c1c(I)c(C(=O)NCC(O)CO)c(I)c(C(=O)NCC(O)CO)c1I` (centres undefined) was 62% (active); that for `CC(CN1CCOCC1)OC(=O)c1ccc(Cl)cc1Cl` (centres undefined) was 4.38% (inactive); that for `COc1ccc(C(NC(=O)C2CCN(CCCc3ccccc3)CC2)c2cccs2)cc1` (centres undefined) was 14.2% (inactive).
Turning to `CC(C)(C)n1nc(Cc2cccc3ccccc23)c(C#N)c1N`, the inhibition is 13.5% (inactive).
In the case of `O=C(O)c1ccccc1-c1ccccc1C(=O)Nc1nccs1` it was 13.1% (inactive).
The value for `Cc1nc2c(OCC(=O)C(C)(C)C)cccn2c1N(C)Cc1cccs1` was -0.585% (inactive); that for `CCCCN(C=O)c1c(CC)nc2c(OCCC3CCCCC3)cccn12` was -3.38% (inactive).
`CC(C)N(C(=O)[C@H]1C[C@H](CC(=O)NCCC2=CCCCC2)C(=O)N2CCc3c([nH]c4cc(CCC(=O)N(C)C)ccc34)[C@]12C)C(C)C`: the inhibition is 0.666% (inactive).
The value for `CCc1nn(-c2cc(Oc3cccc4ccccc34)nc(-c3ccccc3)n2)c(N)c1C#N` was 53.3% (active).
As to `COCC(=O)Nc1c(I)c(C(=O)NCC(O)CO)c(I)c(C(=O)N(C)CC(O)CO)c1I` (centres undefined), the inhibition was -1.59% (inactive).
The value for `COc1ccc(C2CC(c3ccccc3)=NN2C(=O)c2ccc(Cl)c([N+](=O)[O-])c2)cc1` (centres undefined) was 89.1% (active); that for `CC(C)(C)NC(=O)COC(=O)c1cc(Br)ccc1Cl` was -3.23% (inactive).
The value for `CC1(C(=O)Nc2cccc3c2CCCC3)CCN1C(=O)CCc1ccc(Cl)cc1Cl` (centres undefined) was -0.855% (inactive); that for `O=C(c1ccc(N2CCCC2=O)cc1)N1CCN(c2ccc(C(F)(F)F)cc2[N+](=O)[O-])CC1` was -4.95% (inactive).
For the molecule `Cc1ccccc1OCCOc1ccc([N+](=O)[O-])cc1/C=N/n1cnnc1`, the inhibition was 69.4% (active).
Regarding `COc1ccc(-c2cc(NC=O)c3ncc(-c4cc(OC)c(OC)c(OC)c4)n3c2)c(OC)c1`, the inhibition was 21.8% (inactive).
In the case of `CN1CCN(/N=C/c2ccc(-c3ccc([N+](=O)[O-])cc3)o2)CC1`, the inhibition is -7.47% (inactive).
For the molecule `O=C(NCCN1CCOCC1)c1ccccc1N1C(=O)[C@@H]2Cc3c([nH]c4ccccc34)C(c3cccc(Cl)c3)N2C1=O` (some centres undefined), the inhibition was 2.4% (inactive).
The value for `N#Cc1c(N)n(CCOC(=O)c2ccc(Cl)cc2)c2nc3ccccc3nc12` was -17.3% (inactive); that for `CCOC(=O)C1CCCN(C(=O)c2cc(-c3cccs3)oc2C)CC1` (centres undefined) was -8.46% (inactive); that for `Cn1c(NC(=O)c2ccccc2)nc2ccccc21` was -0.44% (inactive).
